Reference: PubChem BioAssay (NCI)
The panel holds about 83,000 compounds, 20% with a hit somewhere; the sample as a whole holds those more often.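 Values shown are percent growth following 48 h exposure of cells in 96-well plates to a single concentration of compound; below 10 was considered active.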 Unmarked numbers belong to inactive results. The source made the active and inactive calls.

What was measured:
Test in all cases: NCI-60 one-dose screen, 48 h (100 = growth as untreated, 0 = no growth, -100 = all killed)
Conditions in all cases: 10 µM unless noted
HCT-15 colon = test system: HCT-15 colon
HT29 colon = test system: HT29 colon
SNB-75 CNS = test system: SNB-75 CNS
SNB-19 CNS = test system: SNB-19 CNS
U251 CNS = test system: U251 CNS
PC-3 prostate = test system: PC-3 prostate
SK-MEL-5 melanoma = test system: SK-MEL-5 melanoma
UACC-62 melanoma = test system: UACC-62 melanoma
LOX IMVI melanoma = test system: LOX IMVI melanoma
SK-MEL-28 melanoma = test system: SK-MEL-28 melanoma
SK-MEL-2 melanoma = test system: SK-MEL-2 melanoma
EKVX NSCLC = test system: EKVX NSCLC
SN12C renal = test system: SN12C renal
UO-31 renal = test system: UO-31 renal
TK-10 renal = test system: TK-10 renal
ACHN renal = test system: ACHN renal
CAKI-1 renal = test system: CAKI-1 renal
A498 renal = test system: A498 renal
CCRF-CEM leukemia = test system: CCRF-CEM leukemia
MOLT-4 leukemia = test system: MOLT-4 leukemia

Structure (SMILES) | growth (HCT-15 colon) | growth (HT29 colon) | growth (SNB-75 CNS) | growth (SNB-19 CNS) | growth (U251 CNS) | growth (PC-3 prostate) | growth (SK-MEL-5 melanoma) | growth (UACC-62 melanoma) | growth (LOX IMVI melanoma) | growth (SK-MEL-28 melanoma) | growth (SK-MEL-2 melanoma) | growth (EKVX NSCLC) | growth (SN12C renal) | growth (UO-31 renal) | growth (TK-10 renal) | growth (ACHN renal) | growth (CAKI-1 renal) | growth (A498 renal) | growth (CCRF-CEM leukemia) | growth (MOLT-4 leukemia)
CC(C)CCC[C@@H](C)[C@H]1CC[C@H]2[C@@H]3CC=C4C[C@@H](C(C(=O)O)C(=O)O)CC[C@]4(C)[C@H]3CC[C@]12C | -6.36% (active) | -35.1% (active) | -61.1% (active) | 18.6% | -46.8% (active) | -5.95% (active) | -96% (active) | -53.4% (active) | -29.3% (active) | -49.6% (active) | -58.5% (active) | -32.4% (active) | -12.2% (active) | -53.4% (active) | -52% (active) | -17.7% (active) | -51% (active) | -84.4% (active) | -24.3% (active) | -56.2% (active)
N#C/C(=C\c1ccc(Br)cc1)n1nnc2ccc(F)cc21 | -18.2% (active) | 3.64% (active) | 0.279% (active) | 19.5% | 1.71% (active) | 7.5% (active) | 6.12% (active) | -54.7% (active) | -63.7% (active) | -5.29% (active) | 13.8% | 49.9% | -51.2% (active) | -36.4% (active) | -3.76% (active) | -37.9% (active) | -4.59% (active) | -15.6% (active) | -10.2% (active) | -20% (active)
CC(C)N1CN2C(=S)NC3C2N(C1)C(=S)N3C (stereo not given) | 105% | 92.4% | 85.5% | 100% | 101% | 98% | 97.9% | 96.6% | 98.9% | 114% | 93.4% | 103% | 97.6% | 95.9% | 97.2% | 117% | 92.6% | 102% | 94.8% | 104%
CCn1cc(C(=O)N/N=C/c2cccs2)c(=O)c2cc(F)c(N3CCNC(C)C3)c(F)c21 (stereo not given) | 25% | -76.7% (active) | 88.5% | 73% | 53.3% | 76.3% | 69.8% | 96.5% | -84.1% (active) | 89.9% | 103% | 34.1% | 70% | 66.8% | 83.9% | 87.2% | 46.5% | 104% | 67.2% | 75.1%
Cc1cc(Cl)ccc1Nc1nc(C(F)(F)F)ccc1C(=O)N/N=C/c1ccc([N+](=O)[O-])cc1 | -1.51% (active) | -26.6% (active) | -12.2% (active) | 22.7% | -13.9% (active) | -43.7% (active) | 84.7% | 12.6% | 7.3% (active) | 5.64% (active) | -33.5% (active) | -8.42% (active) | 4.6% (active) | -27.1% (active) | -8.71% (active) | -22.9% (active) | 2.14% (active) | 88.9% | -12.9% (active) | -5.84% (active)
CCCc1cc(NC)nc(S(=O)(=O)CC)n1 | 104% | 107% | 88.6% | 102% | 107% | 109% | 104% | 93.8% | 103% | 106% | 115% | 104% | 99.1% | 91.8% | 110% | 107% | 98.1% | 113% | 107% | 107%
O=C(CSc1nc(-c2ccccc2)[nH]c1S(=O)(=O)c1ccccc1)NC1CC1 | 28.2% | 95.1% | 98.1% | 101% | 20.1% | 80.8% | 35.6% | 94.6% | 44.8% | 120% | 102% | 65.1% | 96.5% | 89.2% | 87.2% | 104% | 99.2% | 72.9% | 93.4% | 93.8%
